Values joined by “and” are separate entries in the source; they are usually repeats but may differ in a detail not shown here. Equal values may be shown once. About 2,000 (36%) of roughly 5,500 compounds were called active. Inconclusive results (about 18%) are left out. Rule as the data show it: active = normalized growth mostly below about 0.91 (no sharp cut-off); inconclusive = no clear call, values can overlap the other calls; inactive = mostly above about 0.92. This is one part of the list.
Assay: chemical genetic growth profiling, strain panel (AID 1159580);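 also: tested at 20 µM; growth read once vehicle control cultures reached saturation at 30 °C; 1 = growth at the plate median or of vehicle wells; lower values mean less growth of the strain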
Settings: growth OD

Measured: normalized growth

CN(C)CCC=C1c2ccccc2CCc2ccccc21
active: S. cerevisiae deletion strains, locus YNL209W, strain ssb2, active compounds read low 0.897
inactive: S. cerevisiae deletion strains, locus YJR066W, strain TOR1, active compounds read low 0.983 | S. cerevisiae deletion strains, locus YJR075W, strain HOC1, active compounds read low 0.981 | S. cerevisiae deletion strains, locus YKL009W, strain mrt4, active compounds read low 0.998 | S. cerevisiae deletion strains, locus YKL068W, active compounds read low 0.998 | S. cerevisiae deletion strains, locus YKL085W, strain MDH1 (second series), active compounds read low 0.996 | S. cerevisiae deletion strains, locus YKL085W, strain MDH1, active compounds read low 0.996 | S. cerevisiae deletion strains, locus YKL160W, strain elf1, active compounds read low 1.01 | S. cerevisiae deletion strains, locus YKL190W, strain CNB1, active compounds read low 1.01 | S. cerevisiae deletion strains, locus YKR001C, strain vps1, active compounds read low 0.985 | S. cerevisiae deletion strains, locus YKR026C, strain gcn3, active compounds read low 0.998 | S. cerevisiae deletion strains, locus YKR091W, strain srl3, active compounds read low 0.964 | S. cerevisiae deletion strains, locus YLL001W, strain dnm1, active compounds read low 1.02 | S. cerevisiae deletion strains, locus YLL026W, active compounds read low 1 | S. cerevisiae deletion strains, locus YLL041C, strain sdh2, active compounds read low 0.986 | S. cerevisiae deletion strains, locus YLR027C, strain aat2, active compounds read low 0.997 | S. cerevisiae deletion strains, locus YLR039C, strain RIC1, active compounds read low 1.05 | S. cerevisiae deletion strains, locus YLR058C, strain SHM2, active compounds read low 1.01 | S. cerevisiae deletion strains, locus YLR102C, strain apc9, active compounds read low 0.987 | S. cerevisiae deletion strains, locus YLR113W, strain HOG1, active compounds read low 1.02 | S. cerevisiae deletion strains, locus YLR221C, strain rsa3, active compounds read low 0.94 | S. cerevisiae deletion strains, locus YLR258W, strain gsy2, active compounds read low 0.972 | S. cerevisiae deletion strains, locus YLR262C, strain YPT6 (second series), active compounds read low 1.06 | S. cerevisiae deletion strains, locus YLR262C, strain YPT6, active compounds read low 1.1 | S. cerevisiae deletion strains, locus YLR268W, strain sec22, active compounds read low 0.998 | S. cerevisiae deletion strains, locus YLR320W, strain mms22, active compounds read low 0.95 | S. cerevisiae deletion strains, locus YLR330W, strain CHS5, active compounds read low 1.01 | S. cerevisiae deletion strains, locus YLR342W, strain FKS1 (second series), active compounds read low 0.981 | S. cerevisiae deletion strains, locus YLR342W, strain FKS1, active compounds read low 0.963 | S. cerevisiae deletion strains, locus YLR357W, strain rsc2, active compounds read low 0.92 | S. cerevisiae deletion strains, locus YLR370C, strain arc18, active compounds read low 0.956 | S. cerevisiae deletion strains, locus YLR371W, strain rom2, active compounds read low 1 | S. cerevisiae deletion strains, locus YLR384C, strain iki3, active compounds read low 0.988 | S. cerevisiae deletion strains, locus YLR418C, strain cdc73, active compounds read low 0.985 | S. cerevisiae deletion strains, locus YML016C, strain PPZ1, active compounds read low 1 | S. cerevisiae deletion strains, locus YML032C, strain rad52, active compounds read low 0.993 | S. cerevisiae deletion strains, locus YML120C, strain ndi1, active compounds read low 0.986 | S. cerevisiae deletion strains, locus YML124C, strain tub3, active compounds read low 0.99 | S. cerevisiae deletion strains, locus YMR058W, strain fet3, active compounds read low 0.979 | S. cerevisiae deletion strains, locus YMR078C, strain ctf18, active compounds read low 1 | S. cerevisiae deletion strains, locus YMR125W, strain sto1, active compounds read low 0.924 | S. cerevisiae deletion strains, locus YMR129W, active compounds read low 0.971 | S. cerevisiae deletion strains, locus YMR205C, strain PFK2, active compounds read low 0.995 | S. cerevisiae deletion strains, locus YMR223W, strain ubp8, active compounds read low 1 | S. cerevisiae deletion strains, locus YMR231W, strain pep5, active compounds read low 0.987 | S. cerevisiae deletion strains, locus YMR263W, strain SAP30, active compounds read low 1.01 and 1.02 | S. cerevisiae deletion strains, locus YMR307W, strain GAS1, active compounds read low 1.04 and 1.01 | S. cerevisiae deletion strains, locus YNL067W, strain RPL9B, active compounds read low 1.01 | S. cerevisiae deletion strains, locus YNL071W, strain lat1, active compounds read low 0.998 | S. cerevisiae deletion strains, locus YNL153C, strain GIM3, active compounds read low 1 and 0.972 | S. cerevisiae deletion strains, locus YNL175C, strain NOP13, active compounds read low 1.01 | S. cerevisiae deletion strains, locus YNL183C, strain NPR1, active compounds read low 0.998 | S. cerevisiae deletion strains, locus YNL197C, strain WHI3, active compounds read low 1.06 | S. cerevisiae deletion strains, locus YNL224C, strain SQS1, active compounds read low 1.03 | S. cerevisiae deletion strains, locus YNL233W, strain BNI4, active compounds read low 1.01 | S. cerevisiae deletion strains, locus YNL248C, strain rpa49, active compounds read low 0.915 | S. cerevisiae deletion strains, locus YNL250W, strain rad50, active compounds read low 0.995 | S. cerevisiae deletion strains, locus YNL271C, strain bni1, active compounds read low 1 | S. cerevisiae deletion strains, locus YNL298W, strain CLA4, active compounds read low 0.991 | S. cerevisiae deletion strains, locus YNL307C, strain MCK1, active compounds read low 0.999 | S. cerevisiae deletion strains, locus YNL322C, strain KRE1 (second series), active compounds read low 0.997 | S. cerevisiae deletion strains, locus YNL322C, strain KRE1, active compounds read low 1.01 | S. cerevisiae deletion strains, locus YNR049C, strain mso1, active compounds read low 0.974 | S. cerevisiae deletion strains, locus YNR052C, strain pop2, active compounds read low 0.998 | S. cerevisiae deletion strains, locus YOL012C, strain htz1 1.09 | S. cerevisiae deletion strains, locus YOL147C, strain pex11, active compounds read low 1 | S. cerevisiae deletion strains, locus YOR001W, strain rrp6, active compounds read low 0.971 | S. cerevisiae deletion strains, locus YOR061W, strain CKA2, active compounds read low 1.01 | S. cerevisiae deletion strains, locus YOR069W, strain VPS5, active compounds read low 1.01 | S. cerevisiae deletion strains, locus YOR070C, strain gyp1, active compounds read low 0.975 | S. cerevisiae deletion strains, locus YOR080W, strain dia2, active compounds read low 0.987 | S. cerevisiae deletion strains, locus YOR083W, strain WHI5 (second series), active compounds read low 1.08 | S. cerevisiae deletion strains, locus YOR083W, strain WHI5, active compounds read low 0.975 | S. cerevisiae deletion strains, locus YOR106W, strain vam3, active compounds read low 0.96 | S. cerevisiae deletion strains, locus YOR136W, strain idh2, active compounds read low 0.984 | S. cerevisiae deletion strains, locus YOR144C, strain elg1, active compounds read low 0.977 | S. cerevisiae deletion strains, locus YOR184W, strain ser1, active compounds read low 0.991 | S. cerevisiae deletion strains, locus YOR231W, strain MKK1, active compounds read low 1.05 | S. cerevisiae deletion strains, locus YOR265W, strain rbl2, active compounds read low 0.98 | S. cerevisiae deletion strains, locus YOR270C, strain vph1, active compounds read low 0.87 | S. cerevisiae deletion strains, locus YOR290C, strain snf2, active compounds read low 0.938 | S. cerevisiae deletion strains, locus YOR316C, strain cot1, active compounds read low 0.993 | S. cerevisiae deletion strains, locus YPL051W, strain arl3, active compounds read low 0.957 | S. cerevisiae deletion strains, locus YPL078C, strain atp4, active compounds read low 0.994 | S. cerevisiae deletion strains, locus YPL106C, strain sse1, active compounds read low 0.987 | S. cerevisiae deletion strains, locus YPL240C, strain hsp82, active compounds read low 0.991 | S. cerevisiae deletion strains, locus YPL256C, strain CLN2, active compounds read low 1.06 | S. cerevisiae deletion strains, locus YPR119W, strain clb2, active compounds read low 1 | S. cerevisiae deletion strains, locus YPR141C, strain kar3, active compounds read low 1 | S. cerevisiae deletion strains, locus YPR163C, strain tif3, active compounds read low 0.999 | S. cerevisiae deletion strains, locus YPR167C, strain met16, active compounds read low 1 | S. cerevisiae deletion strains, strain wtn01, active compounds read low 0.982 | S. cerevisiae strains, strain wild type, active compounds read low 1.01

— PubChem BioAssay AID1159580 (chemical genetic matrix, 2015)
